Measurements published in PubChem BioAssay AID1159580 (chemical genetic matrix, 2015).
Values joined by “and” are separate entries in the source; they are usually repeats but may differ in a detail not shown here. Equal values may be shown once. Screen size: about 5,500 compounds; about 2,000 (36%) were called active. Another 18% or so got no clear call; they are omitted. No stated cut-off is given here; in the data, active means normalized growth mostly below about 0.91 (no sharp cut-off); inconclusive means no clear call, values can overlap the other calls; inactive means mostly above about 0.92. The list shows a part of the results.

Test: chemical genetic growth profiling, strain panel (AID 1159580);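 further: tested at 20 µM; growth read once vehicle control cultures reached saturation at 30 °C; 1 = growth at the plate median or of vehicle wells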
Conditions: S. cerevisiae deletion strains, growth OD

Measured: normalized growth

C=C(C)C1CNC(C(=O)O)C1CC(=O)O (stereo unspecified)
inactive: locus YAL013W, strain DEP1, stronger effect = lower value 1.01 | locus YAL021C, strain ccr4, stronger effect = lower value 0.995 | locus YAL026C, strain drs2, stronger effect = lower value 0.996 | locus YAL030W, strain snc1, stronger effect = lower value 0.99 | locus YBL061C, strain skt5, stronger effect = lower value 0.992 | locus YBR009C, strain hhf1, stronger effect = lower value 0.987 | locus YBR021W, strain FUR4, stronger effect = lower value 0.986 | locus YBR023C, strain chs3, stronger effect = lower value 0.987 | locus YBR171W, strain sec66, stronger effect = lower value 0.986 | locus YBR229C, strain ROT2, stronger effect = lower value 1.01 | locus YBR231C, strain swc5, stronger effect = lower value 1 | locus YBR279W, strain paf1, stronger effect = lower value 0.997 | locus YCL011C, strain gbp2, stronger effect = lower value 0.985 | locus YCL016C, strain dcc1, stronger effect = lower value 0.998 | locus YCL029C, strain bik1, stronger effect = lower value 1.03 | locus YCL061C, strain MRC1, stronger effect = lower value 0.999 | locus YCL069W, strain vba3, stronger effect = lower value 0.995 | locus YCR088W, strain abp1, stronger effect = lower value 0.988 | locus YDL005C, strain med2, stronger effect = lower value 0.984 | locus YDL035C, strain GPR1, stronger effect = lower value 1.03 | locus YDL040C, strain nat1, stronger effect = lower value 0.986 | locus YDL074C, strain BRE1, stronger effect = lower value 1.03 | locus YDL101C, strain DUN1, stronger effect = lower value 1.02 | locus YDL185W, strain tfp1, stronger effect = lower value 1.04 | locus YDL192W, strain arf1, stronger effect = lower value 1.02 | locus YDR001C, strain nth1, stronger effect = lower value 0.99 | locus YDR069C, strain doa4, stronger effect = lower value 0.981 | locus YDR101C, strain arx1, stronger effect = lower value 1.01 | locus YDR137W, strain rgp1, stronger effect = lower value 0.972 | locus YDR150W, strain NUM1, stronger effect = lower value 1.01 | locus YDR159W, strain sac3, stronger effect = lower value 0.985 | locus YDR162C, strain NBP2, stronger effect = lower value 1.05 | locus YDR195W, strain ref2 0.967 | locus YDR297W, strain sur2, stronger effect = lower value 0.993 | locus YDR318W, strain mcm21, stronger effect = lower value 1.01 | locus YDR334W, strain swr1, stronger effect = lower value 0.992 | locus YDR335W, strain msn5, stronger effect = lower value 0.994 | locus YDR388W, stronger effect = lower value 1.01 | locus YDR392W, strain spt3, stronger effect = lower value 0.947 | locus YDR502C, strain sam2, stronger effect = lower value 1.03 | locus YEL003W, strain gim4, stronger effect = lower value 0.999 | locus YEL037C, strain rad23, stronger effect = lower value 0.988 | locus YEL061C, strain CIN8 (second series), stronger effect = lower value 0.986 | locus YEL061C, strain CIN8, stronger effect = lower value 1 | locus YER015W, strain faa2, stronger effect = lower value 0.993 | locus YER016W, strain bim1, stronger effect = lower value 0.978 | locus YER110C, stronger effect = lower value 1.02 | locus YER111C, strain swi4, stronger effect = lower value 0.996 | locus YER155C, strain BEM2 (second series), stronger effect = lower value 0.989 | locus YER155C, strain BEM2, stronger effect = lower value 0.99 | locus YER167W, strain BCK2, stronger effect = lower value 1.01 | locus YFR010W, strain ubp6, stronger effect = lower value 0.996 | locus YGL078C, strain dbp3, stronger effect = lower value 1.02 | locus YGL086W, strain mad1, stronger effect = lower value 1.02 | locus YGL167C, strain pmr1, stronger effect = lower value 0.996 | locus YGL173C, strain kem1, stronger effect = lower value 0.983 | locus YGL227W, strain vid30, stronger effect = lower value 0.989 | locus YGL240W, strain doc1, stronger effect = lower value 1.01 | locus YGL248W, strain PDE1, stronger effect = lower value 1.01 | locus YGL253W, strain hxk2, stronger effect = lower value 1 | locus YGR135W, strain pre9, stronger effect = lower value 1.03 | locus YGR252W, strain gcn5, stronger effect = lower value 1.07 | locus YHR013C, strain ard1, stronger effect = lower value 0.984 | locus YHR027C, strain rpn1, stronger effect = lower value 0.989 | locus YHR030C, strain SLT2, stronger effect = lower value 1.01 and 0.998 | locus YHR079C, strain IRE1 (second series), stronger effect = lower value 1.02 | locus YHR079C, strain IRE1, stronger effect = lower value 0.987 | locus YHR094C, strain hxt1, stronger effect = lower value 1.03 | locus YHR129C, strain ARP1, stronger effect = lower value 1.02 | locus YHR142W, strain chs7, stronger effect = lower value 0.988 | locus YHR200W, strain rpn10, stronger effect = lower value 1.01 | locus YIL066C, strain RNR3, stronger effect = lower value 1.04 | locus YIL073C, strain SPO22, stronger effect = lower value 1.07 | locus YIL125W, strain kgd1, stronger effect = lower value 1.02 | locus YIR030C, strain dcg1, stronger effect = lower value 1.02 | locus YJL092W, strain hpr5, stronger effect = lower value 0.989 | locus YJL095W, strain BCK1 (second series), stronger effect = lower value 0.99 | locus YJL095W, strain BCK1, stronger effect = lower value 1.05 and 0.992 | locus YJL115W, strain asf1, stronger effect = lower value 0.98 | locus YJL129C, strain trk1, stronger effect = lower value 1 | locus YJL134W, strain LCB3, stronger effect = lower value 1.01 | locus YJL154C, strain vps35, stronger effect = lower value 0.99 | locus YJL164C, strain tpk1, stronger effect = lower value 0.999 | locus YJL166W, strain qcr8, stronger effect = lower value 0.996 | locus YJL168C, strain set2, stronger effect = lower value 1.01 | locus YJL187C, strain SWE1 (second series), stronger effect = lower value 1.03 | locus YJL187C, strain SWE1, stronger effect = lower value 0.998 | locus YJR043C, strain POL32, stronger effect = lower value 1.02 | locus YJR066W, strain TOR1, stronger effect = lower value 0.931 | locus YJR075W, strain HOC1, stronger effect = lower value 1.03 | locus YKL009W, strain mrt4, stronger effect = lower value 1.03 | locus YKL068W, stronger effect = lower value 1.02 | locus YKL085W, strain MDH1 (second series), stronger effect = lower value 1.01 | locus YKL085W, strain MDH1, stronger effect = lower value 1.01 | locus YKL160W, strain elf1, stronger effect = lower value 1 | locus YKR001C, strain vps1, stronger effect = lower value 1.03 | locus YKR026C, strain gcn3, stronger effect = lower value 0.971 | locus YKR091W, strain srl3, stronger effect = lower value 0.999 | locus YLL001W, strain dnm1, stronger effect = lower value 0.994 | locus YLL026W, stronger effect = lower value 1 | locus YLL041C, strain sdh2, stronger effect = lower value 0.996 | locus YLR027C, strain aat2, stronger effect = lower value 0.992 | locus YLR039C, strain RIC1, stronger effect = lower value 1.11 | locus YLR058C, strain SHM2, stronger effect = lower value 1.02 | locus YLR102C, strain apc9, stronger effect = lower value 1.01 | locus YLR113W, strain HOG1, stronger effect = lower value 0.987 | locus YLR221C, strain rsa3, stronger effect = lower value 0.998 | locus YLR258W, strain gsy2, stronger effect = lower value 0.988 | locus YLR262C, strain YPT6 (second series), stronger effect = lower value 0.991 | locus YLR262C, strain YPT6, stronger effect = lower value 1.09 | locus YLR268W, strain sec22, stronger effect = lower value 1.02 | locus YLR320W, strain mms22, stronger effect = lower value 0.991 | locus YLR330W, strain CHS5, stronger effect = lower value 1.01 | locus YLR342W, strain FKS1 (second series), stronger effect = lower value 1.04 | locus YLR342W, strain FKS1, stronger effect = lower value 0.987 | locus YLR357W, strain rsc2, stronger effect = lower value 0.975 | locus YLR370C, strain arc18, stronger effect = lower value 0.986 | locus YLR371W, strain rom2, stronger effect = lower value 0.995 | locus YLR384C, strain iki3, stronger effect = lower value 0.97 | locus YLR418C, strain cdc73, stronger effect = lower value 1.03 | locus YML016C, strain PPZ1, stronger effect = lower value 1.02 | locus YML032C, strain rad52, stronger effect = lower value 1.03 | locus YML120C, strain ndi1, stronger effect = lower value 1 | locus YML124C, strain tub3, stronger effect = lower value 1.02 | locus YMR058W, strain fet3, stronger effect = lower value 0.993 | locus YMR078C, strain ctf18, stronger effect = lower value 1.03 | locus YMR125W, strain sto1, stronger effect = lower value 0.97 | locus YMR129W, stronger effect = lower value 1 | locus YMR205C, strain PFK2, stronger effect = lower value 0.962 | locus YMR223W, strain ubp8, stronger effect = lower value 1.02 | locus YMR231W, strain pep5, stronger effect = lower value 0.989 | locus YMR307W, strain GAS1, stronger effect = lower value 1.07 | locus YNL067W, strain RPL9B, stronger effect = lower value 1.02 | locus YNL071W, strain lat1, stronger effect = lower value 0.999 | locus YNL153C, strain GIM3, stronger effect = lower value 1.02 | locus YNL183C, strain NPR1, stronger effect = lower value 0.909 | locus YNL209W, strain ssb2, stronger effect = lower value 0.991 | locus YNL233W, strain BNI4, stronger effect = lower value 1.03 | locus YNL248C, strain rpa49, stronger effect = lower value 1.01 | locus YNL250W, strain rad50, stronger effect = lower value 1.03 | locus YNL271C, strain bni1, stronger effect = lower value 1.02 | locus YNL298W, strain CLA4, stronger effect = lower value 1.02 | locus YNL307C, strain MCK1, stronger effect = lower value 1.02 | locus YNL322C, strain KRE1 (second series), stronger effect = lower value 0.991 | locus YNL322C, strain KRE1, stronger effect = lower value 1 | locus YNR049C, strain mso1, stronger effect = lower value 0.986 | locus YNR052C, strain pop2, stronger effect = lower value 1.01 | locus YOL006C, strain TOP1, stronger effect = lower value 1.14 | locus YOL012C, strain htz1 0.909 | locus YOL147C, strain pex11, stronger effect = lower value 1.01 | locus YOR001W, strain rrp6, stronger effect = lower value 1.01 | locus YOR061W, strain CKA2, stronger effect = lower value 1.01 | locus YOR069W, strain VPS5, stronger effect = lower value 1.01 | locus YOR070C, strain gyp1, stronger effect = lower value 0.985 | locus YOR080W, strain dia2, stronger effect = lower value 0.983 | locus YOR083W, strain WHI5, stronger effect = lower value 1 | locus YOR106W, strain vam3, stronger effect = lower value 1.02 | locus YOR136W, strain idh2, stronger effect = lower value 1.02 | locus YOR144C, strain elg1, stronger effect = lower value 1 | locus YOR184W, strain ser1, stronger effect = lower value 1.02 | locus YOR231W, strain MKK1, stronger effect = lower value 0.992 | locus YOR265W, strain rbl2, stronger effect = lower value 0.994 | locus YOR270C, strain vph1, stronger effect = lower value 1.02 | locus YOR290C, strain snf2, stronger effect = lower value 1 | locus YOR316C, strain cot1, stronger effect = lower value 1 | locus YPL051W, strain arl3, stronger effect = lower value 0.998 | locus YPL055C, strain LGE1, stronger effect = lower value 1.03 | locus YPL078C, strain atp4, stronger effect = lower value 1.01 | locus YPL106C, strain sse1, stronger effect = lower value 0.978 | locus YPL240C, strain hsp82, stronger effect = lower value 0.997 | locus YPL256C, strain CLN2, stronger effect = lower value 0.977 | locus YPR119W, strain clb2, stronger effect = lower value 1 | locus YPR141C, strain kar3, stronger effect = lower value 1.03 | locus YPR163C, strain tif3, stronger effect = lower value 1.02 | locus YPR167C, strain met16, stronger effect = lower value 1.02 | strain wtn01, stronger effect = lower value 1.02
